Results as given in PubChem BioAssay AID493220 (National Center for Advancing Translational Sciences (NCATS), 2011).
Inconclusive results are not listed. Active and inactive are the calls of the source. Calls follow the shape of the full dose curve.

biological target: Polyunsaturated fatty acid lipoxygenase ALOX15 (Homo sapiens) (UniProt P16050); assay: Inhibitors of 12-hLO (12-human lipoxygenase): 15hLO-1 Cuvette-Based Inhibition Counterscreen Assay for 12hLO Followup Compounds; conditions: purified 15hLO-1, UV 234 nm product formation
Sequence (P16050 whole entry, looked up): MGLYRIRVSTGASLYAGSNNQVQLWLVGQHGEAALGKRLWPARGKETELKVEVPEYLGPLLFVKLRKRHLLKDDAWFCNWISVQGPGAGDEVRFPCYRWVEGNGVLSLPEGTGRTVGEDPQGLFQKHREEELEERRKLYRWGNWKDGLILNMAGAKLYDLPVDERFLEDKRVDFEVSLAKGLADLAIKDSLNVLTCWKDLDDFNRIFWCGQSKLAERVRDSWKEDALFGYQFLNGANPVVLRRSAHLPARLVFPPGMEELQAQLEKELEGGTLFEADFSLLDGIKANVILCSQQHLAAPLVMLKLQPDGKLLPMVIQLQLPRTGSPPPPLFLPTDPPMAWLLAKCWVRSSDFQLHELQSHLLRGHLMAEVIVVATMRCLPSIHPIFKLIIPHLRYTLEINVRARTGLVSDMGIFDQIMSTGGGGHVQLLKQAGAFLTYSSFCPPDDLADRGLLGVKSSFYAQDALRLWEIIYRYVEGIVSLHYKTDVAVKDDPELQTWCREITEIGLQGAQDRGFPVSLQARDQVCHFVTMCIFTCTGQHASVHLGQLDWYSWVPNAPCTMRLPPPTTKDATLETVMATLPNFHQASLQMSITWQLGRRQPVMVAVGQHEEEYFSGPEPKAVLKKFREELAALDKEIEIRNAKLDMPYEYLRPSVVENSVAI
In short: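 Purified human 15hLO-1 at 50-200 nM, set to give 0.02-0.04 AU/s, was added to 10 uM arachidonic acid in 25 mM HEPES with 0.01% Triton X-100, pH 8.0. Product formation was followed at 234 nm in a stirred cuvette. IC50 values came from rates at about five inhibitor concentrations.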

| Structure (SMILES) | Potency | outcome |
| --- | --- | --- |
| COc1cccc(-c2cnc(NCc3cc(Cl)ccc3O)n2C)c1 | 32.9 µM (active) |  |
| O=C(CSc1n[nH]c(-c2ccccc2)n1)c1ccc(O)c(O)c1 | 5.77 µM (active) |  |
| COc1ccc(Cc2nc(C(=O)Nc3ccc(OC)cc3)cs2)cc1 | 8.84 µM (active) |  |
| Oc1ccccc1-c1cc(-c2cccc(F)c2)n[nH]1 | 4.81 µM (active) |  |
| CN(C)c1nccc(N(Cc2ccccc2)Cc2ccccc2)c1C#N | 17.7 µM (active) |  |
| Cc1ccc(C(=O)Nc2nnc(-c3ccco3)o2)cc1C |  | inactive |
| CCc1ccc(S(=O)(=O)/N=C2/C=C(Sc3ncn[nH]3)C(=O)c3ccccc32)cc1 | 9.52 µM (active) |  |
| O=C(Nc1nnc(-c2ccccn2)o1)c1ccc(Br)cc1 |  | inactive |
| Cc1cc(Cl)cc(Cl)c1OCC(=O)NCc1ccco1 | 88.6 µM (active) |  |
| CC1=NN(c2ccc(Cl)cc2)C(=O)C1C(c1ccccc1O)c1c(C)[nH]n(-c2ccc(Cl)cc2)c1=O (stereo not given) | 20 µM (active) |  |
| COc1ccc(C(=O)Nc2cc(C(=O)c3ccccc3)c(C)oc2=O)cc1 |  | inactive |
| Oc1ccc(CN2CCCc3ccccc32)c2cccnc12 | 81.3 µM (active) |  |
| CCOC(=O)Cc1cc(=O)n(-c2nc3ccccc3s2)[nH]1 |  | inactive |
| Oc1ccccc1-c1cc(-c2ccc3c(c2)OCCO3)n[nH]1 | 2.55 µM (active) |  |
| CCCOC(=O)c1ccc(Oc2c(-c3ccc(O)cc3O)n[nH]c2C)cc1 | 6.81 µM (active) |  |
